Reference: PubChem BioAssay (NCI)
About 83,000 compounds went through this panel and 20% of them were active in at least one assay; those are over-represented in the sample as a whole.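 Testing used 96-well plates and a 48-hour single-concentration exposure. Example: -40 means 40% of the starting cells died.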 A number with no mark means an inactive call. Active and inactive are the calls of the source. The calls were made as follows: active = growth percent below 10; inactive = the rest.

Assays:
Experiment in all cases: NCI-60 one-dose screen, 48 h (100 = growth as untreated, 0 = no growth, -100 = all killed)
Conditions in all cases: 10 µM unless noted
NCI-H23 lung = test system: NCI-H23 lung
NCI-H226 lung = test system: NCI-H226 lung
NCI-H322M lung = test system: NCI-H322M lung
HOP-62 NSCLC = test system: HOP-62 NSCLC
NCI-H460 lung = test system: NCI-H460 lung
HOP-92 NSCLC = test system: HOP-92 NSCLC
NCI-H522 lung = test system: NCI-H522 lung
A549/ATCC NSCLC = test system: A549/ATCC NSCLC
786-0 renal = test system: 786-0 renal
COLO 205 colon = test system: COLO 205 colon
DU-145 prostate = test system: DU-145 prostate
K-562 leukemia = test system: K-562 leukemia
MALME-3M melanoma = test system: MALME-3M melanoma
MDA-MB-231 breast = test system: MDA-MB-231 breast
RXF 393 renal = test system: RXF 393 renal
SF-268 CNS = test system: SF-268 CNS
SF-295 CNS = test system: SF-295 CNS
SF-539 CNS = test system: SF-539 CNS
UACC-257 melanoma = test system: UACC-257 melanoma
M14 melanoma = test system: M14 melanoma

Structure (SMILES) | growth (NCI-H23 lung) | growth (NCI-H226 lung) | growth (NCI-H322M lung) | growth (HOP-62 NSCLC) | growth (NCI-H460 lung) | growth (HOP-92 NSCLC) | growth (NCI-H522 lung) | growth (A549/ATCC NSCLC) | growth (786-0 renal) | growth (COLO 205 colon) | growth (DU-145 prostate) | growth (K-562 leukemia) | growth (MALME-3M melanoma) | growth (MDA-MB-231 breast) | growth (RXF 393 renal) | growth (SF-268 CNS) | growth (SF-295 CNS) | growth (SF-539 CNS) | growth (UACC-257 melanoma) | growth (M14 melanoma)
O=C1CC(N2C(=O)/C(=C/C(Cl)=C\c3ccc([N+](=O)[O-])cc3)SC2=S)C(=O)N1c1ccc(Cl)cc1 (stereo not given) | 17.3% | 95.5% | 65.1% | 50.4% | 74.5% | -18.6% (active) | -26.4% (active) | 71% | -12.1% (active) | 4.01% (active) | 22.4% | 6.26% (active) | 22.9% | -3.07% (active) | -64.1% (active) | 21.8% | 40.7% | 15.9% | 57.8% | 23.9%
O=C1Nc2ccc(Br)cc2/C1=N/c1n[nH]c(=S)s1 | 93.3% | 99.4% | 107% | 89% | 106% | 94.8% | 93.4% | 98% | 97.8% | 114% | 106% | 90.8% | 107% | 105% | 109% | 91.5% | 101% | 99.7% | 99.6% | 99.8%
C=CCn1c(SCC(=O)Nc2ccc(C(=O)/C=C/c3cc4cc(OC)ccc4nc3Cl)cc2)nnc1-c1ccc(Br)cc1 | 78% | 89.4% | 81.9% | 99.3% | 88.4% | 70.1% | 52.9% | 70.7% | 80.9% | 112% | 86.1% | 46.3% | 92.5% | 80.5% | 83.2% | 76% | 92.1% | 89.5% | 79.8% | 90.1%
COc1ccc2[nH]cc(-c3nc(-c4cn(C)c5c(Cl)nccc45)cs3)c2c1 | 58.3% | 40.8% | 75.5% | 56.6% | 6.1% (active) | 78.8% | 13.9% | 33.8% | 16.2% | 32.9% | 40.7% | 17.9% | 72.1% | 48.2% | 32.5% | 73% | 37.9% | 23.3% | -33% (active) | 14%
COc1ccc(-c2nc(SCC(C)C)nc(N/N=C\c3ccc(F)cc3)c2C#N)cc1 | 97.4% | 81.4% | 67.7% | 109% | 25.7% | 89.9% | 107% | 69.9% | 83% | 94.8% | 94.3% | 94% | 81% | 93.1% | 111% | 86.6% | 75.8% | 91.6% | 102% | 92.7%
CCCCNc1ccc(C#N)c(OCCN(CC)CC)c1 | 92.8% | 88% | 100% | 101% | 104% | 94.4% | 92.8% | 101% | 112% | 100% | 113% | 86% | 109% | 99.3% | 103% | 103% | 107% | 111% | 114% | 104%
CC1=Nc2cnc(Nc3ccc(OCCN4CCCCC4)cc3)nc2Nc2ccccc21 | 71.5% | 81.3% | 42% | 81.4% | 61.6% | 32% | 70.7% | 77.2% | 48.5% | 63.7% | 57.8% | 24.1% | 58.4% | 60.6% | 33.6% | 64.9% | 76.5% | 69.6% | 87.6% | 50.6%
O=C(O)c1[nH]c(=O)[nH]c(=O)c1[N+](=O)[O-] | 109% | 108% | 119% | 104% | 115% | 88% | 138% | 106% | 106% | 112% | 134% | 89.7% | 124% | 110% | 113% | 117% | 104% | 103% | 97.7% | 110%
CS(=O)(=O)c1cccc(-c2c(-c3cccc(OS(N)(=O)=O)c3)nc3sccn23)c1 | 108% | 92.5% | 98.2% | 93.8% | 105% | 77.8% | 96.9% | 106% | 101% | 117% | 113% | 100% | 102% | 93% | 107% | 101% | 98.3% | 93.5% | 106% | 105%
C/C(=N/O)c1ccc(F)cc1 | 84% | 91.5% | 111% | 92.8% | 36.6% | 109% | 55.4% | 103% | 107% | 90.6% | 5.59% (active) | 92.7% | 130% | 88% | 64.1% | 102% | 75% | 119% | 95.3% | 94.9%
CC[C@]12C=CCN3CC[C@@]4(c5cc(NC(=O)CCC(=O)OCc6cn(Cc7ccc(F)cc7)nn6)c(OC)cc5N(C)[C@H]4[C@@](O)(C(=O)OC)[C@@H]1OC(C)=O)[C@@H]32 | 97.2% | 95.2% | 94.3% | 100% | 106% | 92.5% | 98.5% | 96.5% | 96.4% | 107% | 104% | 99.8% | 99.5% | 98.9% | 103% | 95.7% | 103% | 96.9% | 102% | 103%
O=C1/C(=C/c2ccc(Cl)c(Cl)c2)CN(C(=O)C(Cl)Cl)C/C1=C\c1ccc(Cl)c(Cl)c1 | -66.3% (active) | -31.2% (active) | -22.8% (active) | -21.8% (active) | -55.8% (active) | -53% (active) | -35.1% (active) | 7.18% (active) | -90.7% (active) | -47.1% (active) | -76.1% (active) | 0.245% (active) | -57.6% (active) | -34.2% (active) | -80% (active) | -64.7% (active) | -79.7% (active) | -93.2% (active) | -11.4% (active) | -66.9% (active)
O=C(CSc1nc2ccc([N+](=O)[O-])cc2[nH]1)Nc1ccc(F)cc1 | 40.4% | 48.9% | 86.5% | 105% | 56.8% | -6.84% (active) | 30.1% | 58.2% | 62.7% | 68.3% | 66.8% | 42.1% | 36.3% | 80.3% | 87.8% | 68.8% | 52.1% | 79.8% | 44.5% | 59.9%
C=C(C)[C@@H]1CC[C@]2(C(=O)OC)CC[C@]3(C)[C@H](CC[C@@H]4[C@@]5(C)C/C(=C/NC(N)=S)C(=O)C(C)(C)[C@@H]5CC[C@]43C)[C@@H]12 | 80.4% | 86.3% | 101% | 97.5% | 88.9% | 90.4% | 88.2% | 76.5% | 108% | 110% | 86.3% | 73.6% | 119% | 98.5% | 99.8% | 95.8% | 99.4% | 85.6% | 100% | 87.9%
O=C(NCCCN1CCOCC1)c1cccc(N2C(=O)/C(=C/c3ccc(F)cc3)SC2=S)c1 | 92.5% | 90.4% | 104% | 100% | 107% | 46.7% | 90.3% | 103% | 97.2% | 111% | 101% | 96.2% | 90.4% | 88.9% | 94.2% | 94.1% | 95.5% | 90.6% | 97.2% | 93.8%
COc1ccc(-c2cc(-c3ccc(Cl)cc3)c(C#N)c(=O)n2CCCCC(=O)Nc2ccccc2N)cc1 | 63.4% | 55.3% | 63.8% | 64.1% | 37.6% | -3.51% (active) | 48.6% | 43.8% | 68.8% | 20.2% | 59.9% | 24.8% | 59.3% | 39.3% | 14.2% | 65.5% | -14.5% (active) | 73.9% | 44.7% | -7.3% (active)
